Laboratory results taken from PubChem BioAssay.
Measured potencies and affinities stand elsewhere. Results filed as inconclusive are left out. The source made the active and inactive calls. Unless noted, the rule behind the calls is not given here.

How the values were obtained:
[1] = cytotoxicity in PAX8-dependent RMG-1 cells, dose response, cell-based, cherry-pick (AID 687029;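 active = signal drop whose fitted half-maximal concentration is at most twice the top valid dose, in every test run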;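 note: cells exposed to compound for 96 hours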); conditions: RMG-1 viability, CellTiterGlo ATP luminescence, 96 h; series mostly up to 35 µM
[2] = inhibitors of CMV-promoter luciferase reporter, dose response, counter-screen for Pax8 inhibitor project, cell-based, HEK293, luminescence, dry powder (AID 743020;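 active = signal-lowering compounds whose fitted half-maximal concentration is at or below twice the top tested dose in every run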;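 note: HEK293 cells stably expressing the CMV luciferase reporter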); conditions: SteadyGlo luminescence, 24 h; series mostly up to 35 µM
[3] = non-specific cell cytotoxicity, dose response, cytotoxicity control for PAX8 inhibitor project, plate reader, dry powder samples (AID 743021); conditions: cell line, non-specific cytotoxicity counter-screen; series mostly up to 35 µM
[4] = IGROV1 ovarian cancer cell cytotoxicity, dose response, PAX8 inhibitor project, plate reader, dry powder samples (AID 743043); conditions: series mostly up to 35 µM;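 note: more negative means fewer viable cells or more cytotoxicity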
[5] = NIH:OVCAR-3 ovarian cancer cell cytotoxicity, dose response, PAX8 inhibitor project, plate reader, dry powder samples (AID 743044); conditions: NIH:OVCAR-3 ovarian cancer cell viability; max activity: at 35 µM, stronger effect = lower value unless noted; series mostly up to 50 µM
[6] = IOSE-T80 ovarian epithelial cell cytotoxicity, dose response, cytotoxicity control for PAX8 inhibitor project, plate reader, dry powder samples (AID 743045); conditions: IOSE-T80 ovarian epithelial cells; series mostly up to 35 µM;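 note: 0% = neutral control median and -100% = positive control median; more negative values mean more cell killing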
[7] = A2780 ovarian cancer cell cytotoxicity, dose response, cytotoxicity control, plate reader, dry powder samples (AID 743046); conditions: series mostly up to 35 µM;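 note: 0% = neutral control wells and -100% = cytotoxic reference compound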
[8] = cytotoxicity in OVCAR8 ovarian cancer cells, dose response, PAX8 project, cell-based, plate reader, dry powder samples (AID 743197); conditions: series mostly up to 35 µM

Measured: max activity

COc1cc(C(=O)NCC(c2cccs2)N2CCOCC2)ccc1OCc1ccc(Cl)cc1 (stereo unspecified)
inactive: [1] | [2] | [3]

COc1ccc(CN(C)C[C@H]2OCCCC[C@H](C)Oc3ccc(NC(=O)Nc4ccc(C(F)(F)F)cc4)cc3C(=O)N([C@H](C)CO)C[C@@H]2C)cc1
inactive: [1] | [2] | [3] | [4] | [5] -28.6% [at 8 µM, stronger effect = lower value] | [6] | [7] | [8]

O=C(c1ccco1)N1N=C(c2ccc(Br)cc2)CC1(O)C(F)(F)F (stereo unspecified)
inactive: [1] | [2] | [3]

C[C@@H]1CCCCO[C@@H](CN(C)Cc2ccc(Cl)c(Cl)c2)[C@H](C)CN([C@H](C)CO)C(=O)c2cc(NC(=O)Nc3ccc(C(F)(F)F)cc3)ccc2O1
inactive: [1] | [2] | [3] | [4] | [5] 52.8% [at 0.26 µM, stronger effect = lower value] | [6] | [7] | [8]

COc1ccc(CN(C)C[C@H]2Oc3ccc(NC(=O)Nc4ccc5c(c4)OCO5)cc3CC(=O)N([C@H](C)CO)C[C@H]2C)cc1
inactive: [1] | [2] | [3] | [4] | [5] -9.48% [at 18 µM, stronger effect = lower value] | [6] | [7] | [8]

COc1ccc(S(=O)(=O)Nc2ccc3c(c2)C(=O)N([C@H](C)CO)C[C@@H](C)[C@H](CN(C)C(=O)Nc2ccc(C(F)(F)F)cc2)OCCCC[C@H](C)O3)cc1
inactive: [1] | [2] | [3] | [4] | [5] -37.1% | [6] | [8]

Cn1nnnc1Sc1ncnc2scc(-c3ccccc3Cl)c12
inactive: [1] | [2] | [3]

COc1cc(NC(=O)c2ccc([N+](=O)[O-])o2)ccc1NC(=O)c1ccco1
inactive: [1] | [2] | [3]

CC(C1CC1)N(Cc1ccccc1)C(=S)Nc1cccc(C(F)(F)F)c1 (stereo unspecified)
inactive: [1] | [2] | [3]

C[C@H]1CN([C@@H](C)CO)C(=O)Cc2cc(NC(=O)C3CC3)ccc2O[C@@H]1CN(C)Cc1ccc(-c2ccccc2)cc1
inactive: [1] | [2] | [3] | [4] | [6]

COc1cccc(S(=O)(=O)N(C)C[C@@H]2OCc3ccccc3-c3c(n(C)c4ccccc34)C(=O)N([C@H](C)CO)C[C@@H]2C)c1
inactive: [1] | [2] | [3] | [4] | [5] -14.8% | [6]

COc1ccc(S(=O)(=O)Nc2ccc3c(c2)C(=O)N([C@H](C)CO)C[C@H](C)[C@@H](CN(C)Cc2ccc(C(F)(F)F)cc2)OCCCC[C@H](C)O3)cc1
inactive: [1] | [2] | [3] | [4] | [5] -20.9% [at 0.5 µM, stronger effect = lower value] | [6] | [7] | [8]

BrC(=C\c1ccccc1)/C=N/n1cnnc1
inactive: [1] | [2] | [3]

C[C@H](CO)N1C[C@H](C)[C@@H](CN(C)CC2CCCCC2)Oc2c(NC(=O)CCCCCC(=O)Nc3ccccc3N)cccc2C1=O
inactive: [1] | [2] | [3] | [4] | [5] 16% [at 1 µM, stronger effect = lower value] | [6] | [7]

C[C@@H]1CCCCO[C@@H](CN(C)Cc2ccc(C(F)(F)F)cc2)[C@H](C)CN([C@H](C)CO)C(=O)c2cc(NS(=O)(=O)c3cccs3)ccc2O1
inactive: [1] | [2] | [3] | [4] | [5] -15.8% | [6] | [7] | [8]

Cc1ccc(S(=O)(=O)Nc2ccc3c(c2)C(=O)N([C@H](C)CO)C[C@@H](C)[C@H](CN(C)Cc2ccc(C(F)(F)F)cc2)OCCCC[C@@H](C)O3)cc1
inactive: [1] | [2] | [3] | [4] | [5] 6.08% [at 0.5 µM, stronger effect = lower value] | [6] | [7] | [8]

O=S(=O)(c1ccccc1)N1CCCCN2[C@H](CO)[C@H](c3ccc(-c4ccccc4F)cc3)[C@H]2C1
inactive: [1] | [2] | [3] | [4] | [5] -5.95% | [6] | [7]

COc1ccc(S(=O)(=O)Nc2ccc3c(c2)CC(=O)N([C@H](C)CO)C[C@H](C)[C@@H](CN(C)Cc2ccc(Cl)c(Cl)c2)O3)cc1
inactive: [1] | [2] | [3] | [4] | [5] 16.2% [at 16 µM, stronger effect = lower value] | [6] | [7] | [8]
